The record followed here is PubChem BioAssay (NCATS).

Values joined by “and” are separate entries in the source; they are usually repeats but may differ in a detail not shown here. Equal values may be shown once. Results filed as inconclusive are left out. Active and inactive are the calls of the source. Calls follow the shape of the full dose curve.

This test in a line: qHTS Assay for Lipid Storage Modulators (AID 1519). As to activity change, negative = inhibition: % is scaled to controls: 0 for no effect and ±100 for the full control effect. The settings on record: Drosophila S3 cells, BODIPY lipid droplet/cell ratio, laser cytometry, cells loaded with oleic acid. The source says: NIH Molecular Libraries Probe Production Centers Network [MLPCN]
NIH Chemical Genomics Center [NCGC]
Assay Submitter (PI): Beller, Mathias; Max-Planck-Institut fur Biophysikalische Chemie
NCGC Assay Overview: Storing lipids as a reservoir for energy or the anabolism of elementary metabolites is a common feature of probably all cells and is conserved from bacteria to humans. The universal cellular lipid storage organelle is the so-called lipid storage droplet (LD). Although ubiquitous, LDs share a simple structure composed of a hydrophobic core that harbors the storage lipids, which is shielded by a droplet-specific phospholipid monolayer to which proteins are attached. The current model of LD biogenesis involves an incorporation of the lipid core into the membrane leaflets of the endoplasmic reticulum (ER) followed by a subsequent budding-like maturation of a LD, which ultimately pinches off. Once released, LD volume can increase by localized lipogenesis or fusion of existing droplets. Storage lipids are re-mobilized enzymatically by lipase activity. Lipase regulation in the adipocyte is heavily studied and involves multiple components including catecholamine signaling, the LD-associated proteins Perilipin and comparative gene identification-58 (CGI-58) and at least two lipases named hormone sensitive lipase (HSL) and adipocyte triglyceride lipase (ATGL). LD regulation outside of the adipocyte is poorly understood and only few components are known. However, there is an urgent need to learn more about ectopic fat depots as mislocalized storage of lipids, for example in the liver or muscle, is an eminent health problem associated with insulin resistance or the metabolic syndrome. We developed a laser-scanning cytometer assay to enable 1,536-well screening and combined the results of the small molecules screen with an RNAi database based on lipid storage.
NCGC Assay Protocol Summary:
We dispensed 4 uL of cells at 1.25 x 10^6 cells/mL into LoBase Aurora COC 1,536-well plates (black walled, clear bottom) with a bottle-valve solenoid-based dispenser (Aurora) to obtain 5,000 cells/well. Triacsin C (Sigma-Aldrich T-4540), an inhibitor of long-chain fatty acyl CoA synthetase that blocks synthesis of triglycerides, was used as a positive control for lipid under-storage. A total of 23 nL of compound solution of different concentrations were transferred to the assay plates using a Kalypsys pin tool equipped with a 1,536-pin array containing 10-nL slotted pins (FP1S10, 0.457-mm diameter, 50.8 mm long; V&P Scientific). One microliter of oleic acid (400 uM) was added, and the plate was lidded with stainless steel rubber gasket lined lids containing pinholes. […] Fluorescence was detected by excitation of the fluorophores with a 488-nm laser on an Acumen Explorer (TTP Lab Tech). The total intensity in channel 1 (500-530 nm) reflected lipid droplet accumulation. […] The ratio of the total intensity in PMT channel 1 over total intensity of channel 3 was also calculated. Percent activity was computed relative to an internal control (100% inhibited lipid droplet deposition due to the presence of 20 uM Triacsin C), which was added to 32 wells/plate.
(In general: In qHTS, concentration-response curves come from the screen itself.)

Setting [1] is: measured here: cell count channel max response.
The mark [2] stands for this setting: measured here: lipid channel max response.

For the compound `O=C(NCCNC[C@@H](O)COc1ccc(O)cc1)N1CCOCC1`, the activity change, negative = inhibition (at 25.7 µM (top of the series)) is -1.5% (inactive) and the activity change, negative = inhibition (at 57.5 µM (top of the series)) is -3.4% (inactive). In addition, the max response was -11.7% and -2.05% under setting [1]; -12.6% and -5.19% under setting [2].

As to `CC[N+](C)(CC)CCC[n+]1c(-c2ccccc2)c2cc(N)ccc2c2ccc(N)cc21`, for the setting “at 25.7 µM (top of the series)”, the activity change, negative = inhibition was 0.117% (inactive). Also, the max response is, setting by setting: under setting [1], -4.14%; under setting [2], -3.68%.

Regarding `NCCCCCCNS(=O)(=O)c1cccc2c(Cl)cccc12`, the activity change, negative = inhibition (at 57.5 µM (top of the series)) is 3.12% (inactive). The max response amounted to 13.8% under setting [1] and 16.8% under setting [2].

`COc1ccc(-c2cc(=O)c3c(O)cc(O)c(-c4cc(-c5cc(=O)c6c(O)cc(O)cc6o5)ccc4OC)c3o2)cc1`: the activity change, negative = inhibition (at 57.5 µM (top of the series)) is 6.01% (inactive). For the same compound, the max response was -20.7% under setting [1] and -15.6% under setting [2].

On to `Cc1ccccc1N=C(N)Nc1ccccc1C`, for which, for the setting “at 57.5 µM (top of the series)”, the activity change, negative = inhibition is 3.82% (inactive). The max response reads like this: under setting [1], 2.46%; under setting [2], 7.24%.

As for `C1CCC(N=C(NC23CC4CC(CC(C4)C2)C3)N2CCOCC2)CC1`, the activity change, negative = inhibition (at 57.5 µM (top of the series)) is 1.57% (inactive). Besides, the max response under setting [1] was -18.7% and the max response under setting [2] was -17.8%.

`CC[C@](N)(CCC(=O)O)C(=O)O`: where the note is “at 57.5 µM (top of the series)”, the activity change, negative = inhibition is -0.484% (inactive). Further, the max response worked out at 20.6% under setting [1] and 15.7% under setting [2].

Regarding `CSc1nc(N)c2ncn([C@H]3O[C@H](COP(=O)(O)OP(=O)(O)OP(=O)(O)O)[C@@H](O)[C@@H]3O)c2n1`, the activity change, negative = inhibition (at 57.5 µM (top of the series)) was 4.02% (inactive). Besides, the max response is -2.91% under setting [1] and 1.82% under setting [2].

Regarding `C[C@@](N)(C(=O)O)c1ccc(S(=O)(=O)O)cc1`, for the setting “at 57.5 µM (top of the series)”, the activity change, negative = inhibition is -0.133% (inactive). The max response reads like this: under setting [1], 9.59%; under setting [2], 13.8%.

Regarding `CC(C)=CCC/C(C)=C/CC/C(C)=C/CC/C(C)=C/CO`, where the note is “at 57.5 µM (top of the series)”, the activity change, negative = inhibition is 7.37% (inactive). Also, the max response under setting [1] stood at 9.56% and the max response under setting [2] was found to be 21.5%.

On to `O=C(O)[C@H]1CN(CCCP(=O)(O)O)CCN1`, for which the activity change, negative = inhibition (at 57.5 µM (top of the series)) is 5.99% (inactive) and -0.486% (inactive). The max response runs as follows: under setting [1], -5.69% and -2.47%; under setting [2], 0.367% and -3.68%.

With `O=C(O)CCC/C=C\C[C@@H]1CO[C@H](C(F)(F)F)O[C@@H]1c1ccccc1O`, the activity change, negative = inhibition (at 57.5 µM (top of the series)) was 0.11% (inactive). Further, the max response runs as follows: under setting [1], -8.58%; under setting [2], -8.44%.

As for `CN(Cc1cnc2nc(N)nc(N)c2n1)c1ccc(C(=O)NC(CCC(=O)O)C(=O)O)cc1` (stereo not given), the activity change, negative = inhibition (at 57.5 µM (top of the series)) was 6.64% (inactive). The max response amounted to 7.14% under setting [1] and 16% under setting [2].
